From PubChem BioAssay AID686971 (National Center for Advancing Translational Sciences (NCATS), 2013)
Screen size: about 360,000 compounds; about 7,500 (2.1%) were called active. Inconclusive results (about 8%) are left out. The list comes from a sample in which actives are over-represented; it also holds similar structures and randomly drawn compounds. A number with no mark means an inactive call. The call rests on the fitted dose curve; in most records, active means well fitted cell-killing curve with a large enough effect; inconclusive means small, poorly fitted or top-dose-only effect, or effect the other way, or another doubt; inactive means no such curve, though single readings can be large or run the other way.

Assay: qHTS for induction of synthetic lethality in tumor cells producing 2HG: qHTS for the HT-1080-IDH1KD cell line;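 on activity, negative = toxicity: 0% = DMSO wells and -100% = cell-free medium wells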
Conditions: HT-1080 IDH1 knockdown viability, ATP luminescence, 48 h; series mostly up to 46.1 µM; activity, negative = toxicity: at the top concentration
How it was run: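 Viability of IDH1-knockdown HT-1080 fibrosarcoma cells was assessed by CellTiter-Glo after 48 h at 37 °C with titrated compound; concentration-effect curves were classified by fit quality and response size.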
Potency means the concentration at half of the fitted maximal effect.

Structure (SMILES) | activity, negative = toxicity [%] | Potency
CC1(c2ccccc2)NC(=O)N(CC(=O)Nc2cc(Cl)ccc2N2CCOCC2)C1=O (stereo not drawn) | -1.21 | 
Cc1ccc(F)c(S(=O)(=O)NC(=O)C2(C)CCN2C(=O)CCc2cccs2)c1 (stereo not drawn) | 14.3 | 
COc1ccc(Nc2cc(C)nc(-n3nc(C)cc3C)n2)cc1 |  | 0.794 µM (active)
COc1ccc2c(c1OC)C(=O)OC2Nc1nc(-c2ccccc2)cs1 (stereo not drawn) |  | 10.3 µM (active)
Clc1ccc(CN2CCN(/N=C/c3cccnc3)CC2)cc1 | 3.89 | 
CC1(C(=O)NS(=O)(=O)c2cccc(F)c2)CCN1C(=O)c1cccc2ccccc12 (stereo not drawn) | 1.27 | 
Cc1cc(C)n2c(NCc3ccccc3)c(CC(C)C)nc2n1 | 5.86 | 
COc1cccc(CNC(=O)Cc2csc(Nc3nc(=S)[nH]c4ccccc34)n2)c1 | -11 | 
Cc1ccc(S(=O)(=O)N2CCCCC2)cc1NC(=O)CCNC(=O)c1ccccc1Cl | 3.61 | 
Cc1cc(C(=O)N/N=C/c2cc([N+](=O)[O-])cc(C)c2O)n[nH]1 |  | 16.4 µM (active)
CC(C)CC1C(=O)N(Cc2cn(CC3CCCCC3)nn2)CCS(=O)(=O)N1Cc1ccc(-c2ccc(Cl)cc2)cc1 (stereo not drawn) | -2.65 | 
CCc1ccccc1NC(=O)CSc1nnc([C@@H](NC(=O)OC(C)(C)C)C(C)CC)o1 (stereo partly drawn) | 6.33 | 
O=C(Nc1ccccc1)c1ccccc1Br | 10.7 | 
CCCCNC(=O)C[C@@H]1C[C@@]2(C(=O)OCC)CCC=C2N(Cc2cccc3ccccc23)C1=O | -12.6 | 
CC1(C)NC(=O)N(CC(=O)Nc2ccc(-c3ccccc3)cc2)C1=O | 3.48 | 
Cc1cccc(S(=O)(=O)N(C)C[C@H]2OCc3cnnn3CCCC(=O)N([C@@H](C)CO)C[C@H]2C)c1 | 6.99 | 
O=C(NCCCN1CCOCC1)c1cn(-c2ccccc2)nc1-c1ccc(F)cc1 | 2.98 | 
O=C(N[C@H]1CC[C@H](CC(=O)N2CCCCC2)O[C@@H]1CO)c1cccc(F)c1 | 26 | 
O=C(COC(=O)c1cc[n+]([O-])cc1)Nc1ccc(Cl)c(C(F)(F)F)c1 | 0.909 | 
CCOC(=O)C1CCN(c2c(Nc3cc(C)cc(C)c3)c(=O)c2=O)CC1 |  | 4.61 µM (active)
CN(C)c1ccc(Nc2c3c4c(cccc4n(C)c2=O)C(=O)c2ccccc2-3)cc1 |  | 4.61 µM (active)
Cc1ccccc1CN1C(=O)CSCC1(C)C(=O)Nc1c(C)cccc1C (stereo not drawn) | 13.5 | 
CC(=O)Nc1cc(-c2ccc(N3CCN(C)CC3)cc2)cn2c(-c3ccc(F)cc3)cnc12 |  | 23.1 µM (active)
Cc1[nH]c(=O)c(C(=O)/C=C/c2ccccc2)c2c1CCCC2 |  | 3.98 µM (active)
COc1ccc(CN2C(=O)C(CC(=O)NCCN3CCOCC3)CC(C(=O)N(C(C)C)C(C)C)=C2C)cc1 (stereo not drawn) | 5.14 | 

Structure (SMILES) | activity, negative = toxicity [%] | Potency
CCc1ccc(OC2(C)CCN(CCOc3ccc(C)cc3)C2)cc1 (stereo not drawn) | 0 | 
COCCCn1c(C(=O)NC2CCCCC2)cc2c(=O)n3cccc(C)c3nc21 | 15.5 | 
Cc1nc2ccccc2nc(C)c1=NOCc1ccc(Cl)cc1Cl | -3.31 | 
COc1ccc(C(=O)NCC2CCCO2)cc1S(=O)(=O)NCc1ccc(Cl)cc1 (stereo not drawn) | -1.21 | 
O=C(Oc1ccc([N+](=O)[O-])cc1)c1ccc2ccccc2n1 | -24 | 
O=C1/C(=C\c2cccnc2)CN(Cc2ccccc2)C/C1=C\c1cccnc1 |  | 1.84 µM (active)
O=C(/C=C/[C@H]1O[C@@H](n2ccc(=O)[nH]c2=O)[C@H](O)[C@@H]1O)NCc1ccccn1 | 18.2 | 
CC/C(=N\NC(=S)NC(C)C)c1ccc(OC(F)F)cc1 | -1.89 | 
CCOc1ccc(CCNC(=O)COC(=O)c2ccc(C)c(S(=O)(=O)N3CCOCC3)c2)cc1OCC | 4.73 | 
COc1ccc(S(=O)(=O)N2CCN(CC(=O)N3CCNC3=O)CC2)cc1OC | 6.33 | 
COc1ccc(CNC2CCCCC2)cc1 | -1.73 | 
Nc1nonc1-n1nnc(C(=O)N/N=C/c2ccccc2O)c1CN1CCCC1 |  | 14.6 µM (active)
Cc1ccc(C)n1NC(=O)c1ccc([N+](=O)[O-])cc1 | -6.65 | 
COc1cc2nc(N3CCCN(C)CC3)nc(NC3CC3)c2cc1OC | -19 | 
CCCC(=O)Nc1ccc2c(c1)nc1n2CCSC1 | 25.5 | 
COc1ccc(NC(=S)NCc2cccs2)c(OC)c1 | 6.2 | 
CSc1ncccc1C(=O)NCC(c1ccco1)N1CCCCC1 (stereo not drawn) | -1.6 | 
COC(=O)c1ccc(C2CC(=O)Nc3cc(OC)c(OC)cc32)cc1 (stereo not drawn) | -7.3 | 
O=S(=O)(NCCCc1ccccc1)c1ccc(Br)cc1 | 2.69 | 
CCOC(=O)C1CCCN(C(=O)c2ccc(N(C)C)cc2)CC1 (stereo not drawn) | 18.3 | 
CCOCc1nnc(NC(=O)CSc2ccc(C)cc2)s1 | 13.4 | 
O=C(COc1ccc(S(=O)(=O)N2CCCC2)cc1[N+](=O)[O-])N1CCCCC1 | 2.99 | 
COC(=O)[C@]12CCCCC=C1N(Cc1ccc(Cl)cc1Cl)C(=O)[C@H](CC(=O)NCc1cccc3ccccc13)C2 | -28.4 | 
CCOc1cc(/C=N/NC(=O)c2c(C)nc3ccc(Cl)cn23)ccc1O | -2.43 | 
Cc1ccc(S(=O)(=O)N2CCOCC2)cc1NC(=O)c1ccncc1 | -4.38 | 

Structure (SMILES) | activity, negative = toxicity [%] | Potency
Cc1ccccc1NC(=O)CSc1nc2ccc(Nc3nc(N4CCOCC4)nc(N4CCOCC4)n3)cc2s1 | -4.33 | 
O=C(Nc1ccc(Cl)cc1)Nc1nnc(/C=C/c2ccccc2)s1 | -6.97 | 
Cc1cccc(-c2cnc(C(O)c3cc(C)cc(C)c3)[nH]2)c1 (stereo not drawn) | -12.6 | 
CCOC(=O)N1CCN(C(=O)c2ccccc2N(Cc2ccccc2)S(=O)(=O)c2ccc(OC)cc2)CC1 |  | 3.26 µM (active)
N#CCCN(C(=O)Nc1ccc(Cl)c(Cl)c1)C1CCCCC1 | -16.4 | 
O=C1NC[C@H](CCCCN2C[C@H](Cc3ccccc3)N(Cc3ccccc3)C(=O)C2=O)N(CCc2ccc(O)cc2)C1=O | 5.18 | 
CCOc1cc(-c2cc(-c3ccc(NC(C)=O)cc3)nc(N)c2C#N)ccc1O | -15.5 | 
CCCNC(=O)C1(C)CCN(C(=O)c2cc(F)ccc2C)C1 (stereo not drawn) | 28.1 | 
CC(C)(C(=O)NO)c1ccccc1 | -20 | 
CCc1nc2c(OCCOc3ccccc3)cccn2c1N(C)C(=O)c1cccs1 | 5.52 | 
N#Cc1cccc(NC(=O)c2cc(C3CCCCN3C(=O)CCc3ccccc3)on2)c1 (stereo not drawn) | -6.65 | 
Cn1nccc1C(=O)NC1CCCc2c1cnn2-c1ccc(F)cc1F (stereo not drawn) |  | 0.92 µM (active)
COc1ccccc1-n1nnnc1SCC(=O)NC(=O)Cc1ccccc1 | 0.816 | 
CC1(C(=O)Nc2cccc3cccnc23)CCN1C(=O)CCC1CCCC1 (stereo not drawn) | -9.67 | 
O=C(NCCO)c1cccc(-c2cccc3nccn23)c1 | 0.201 | 
CCNC(=O)C1(C)CCN(C(=O)c2ccccc2)C1 (stereo not drawn) | 4.67 | 
CCc1nc2c(=O)[nH]cnc2o1 | 6.79 | 
O=C(Nc1ccc(OC(F)(F)F)cc1)c1ccc2c(c1)no[n+]2[O-] |  | 11.6 µM (active)
COc1ccccc1-n1c(SCC(=O)Nc2ccc(Cl)cc2)nc(O)c(Cc2ccccc2)c1=O | -24.8 | 
Cc1cc(C)c2cc(C#N)c(N3CCNCC3)nc2c1 | 1.86 | 
Cc1cn([C@H]2C[C@H](O)[C@@H](/C=C/C(=O)NCCCc3ccccc3)O2)c(=O)[nH]c1=O | -2.08 | 
CC1CCCCC1NC(=O)/C(C#N)=C/C=C/c1ccccc1[N+](=O)[O-] (stereo not drawn) |  | 4.61 µM (active)
CC(C)c1nccn1S(=O)(=O)c1cc([N+](=O)[O-])ccc1Cl | 2.08 | 
COc1ccc(-c2csc(Nc3ccc(O)cc3)n2)cc1 |  | 6.51 µM (active)
COc1ccc([C@H]2C[C@@H](n3cc(COC(=O)c4ccccc4)nn3)[C@H](O)CN2C(=O)c2cccs2)cc1 | -6.72 | 

Structure (SMILES) | activity, negative = toxicity [%] | Potency
OC[C@@H]1CN(Cc2ccc(F)cc2)C[C@H](n2cnc3c(NC4CCCC4)ncnc32)O1 | 16.5 | 
O=C(N/N=C/c1ccccc1O)C1CCCC1 |  | 23.1 µM (active)
C=CCNC(=O)/C(=C\c1cccc([N+](=O)[O-])c1)NC(=O)c1ccccc1 | 17.2 | 
CCOc1ccc(NC(=O)c2nc(SCC)ncc2Cl)cc1 | -1.23 | 
Cc1cccc(N(Cc2ccccc2)C(=O)c2ccccc2F)c1 | -0.932 | 
Oc1ccc(/C=N/N(Cc2ccccc2)c2ccccc2)cc1 |  | 16.4 µM (active)
C=CCOc1ccccc1CNn1c(C)n[nH]c1=S | 0.246 | 
Cc1cc(C)n(CC(O)CN(c2ccccc2)S(=O)(=O)c2ccc3ccccc3c2)n1 (stereo not drawn) | -8.66 | 
S=C(NCCCc1ccccc1)Nc1ccc(Br)cc1 |  | 16.4 µM (active)
O=C(NNC(=O)C1CCCC1)c1ccc(F)cc1 | 14 | 
COc1ccc(Nc2ccc3ccccc3c2)cc1 | -22.5 | 
O=C1C(Sc2cccc(F)c2)=C[C@@]2(O)CC[C@@H](O)[C@]1(Sc1cccc(F)c1)[C@H]2O | -28.1 | 
CCc1cc(C(=O)N(CC)CC(=O)Nc2c(F)cccc2F)sc1C | 1.16 | 
CC1(C(=O)NCc2ccc3c(c2)OCO3)CCN1CCc1ccccc1 (stereo not drawn) | 0 | 
CC1=CC(C)(C)NC(=S)N1c1ccccc1 |  | 11.2 µM (active)
CCOC(=O)N1CCN(C(=O)C[C@@H]2C[C@@]3(C(=O)OC)CCCCC=C3N(CCC3=CCCCC3)C2=O)CC1 | -21.7 | 
COc1ccc(C(=O)N[C@H](C(=O)NCc2ccccc2)C(C)C)cc1 | 1.96 | 
COc1ccc(NC(=O)NCc2ccc3c(c2)OCO3)c(OC)c1 | 12.4 | 
NC(=O)NC(CC(=O)NNC(=O)c1ccccn1)c1ccc(Cl)cc1 (stereo not drawn) | -25.6 | 
CN(C)CCNC(=O)/C(=C/c1cccc([N+](=O)[O-])c1)NC(=O)c1ccccc1 | 12.4 | 
O=C(Cc1ccc(Br)cc1)NCCc1ccccc1 | -2.12 | 
COc1cc(/C=N/NC(=O)Nc2ccccc2)ccc1OCCOc1ccccc1C |  | 7.08 µM (active)
Cc1cc(C)nc(SCc2ccccc2C#N)n1 | -4.58 | 
